In all, about 25,000 sequences were measured (“ln(normalized median fluorescence intensity)”: median about 9.3, highest 2% from about 10 on). What follows is part of a selection rich in the highest values, with near analogues and random picks from the rest.
System: PF3D7_0420300 AP2 domain 1 (GST-tagged)
Experiment: gcPBM binding intensity (ln(normalized median fluorescence intensity)); higher = stronger DNA binding
How it was run: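 An Agilent 4 × 180k array carrying primer-extended double-stranded 36-bp intergenic genomic probes and negative controls received GST-tagged P. falciparum DNA-binding domains expressed in E. coli, about 25 μg on average, for 1 h. The binding buffer contained 1× PBS, 1% milk, 0.2 mg/ml BSA, 0.5% salmon testes DNA and 0.03% Triton X-100. Binding intensity is the top Masliner-normalised natural-log median intensity across replicate spots of either probe orientation, read after Alexa488 anti-GST antibody staining and a 488 nm scan.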

Point of comparison: “ACCTATTTCAAACACACACACACACCCACAAACATA [CACACA_site977]”, “gcPBM binding intensity (ln)” value 10.4. Against it:
- AAAAAAAAAAAAAGTACACACTTTTGCGTACAAGTA [CACACA_site5672] — lower, 9.32
- TTTTTAAAAAAAAATAGAGAGTCAAAGTATGTGGCG [CACACA_negctrl_site194] — lower, 9.32
- AATTCTTTCATATATTGTACGTATTCCCATAAAATA [XGTACX_site5923] — lower, 9.36
- AATGCCTTGTTGAGGTGTACTGAATGTTATTTTAAT [XGTACX_site3255] — lower, 9.19
- TATATATAAATAAACACACACAAATATAATAAAAAA [CACACA_site3526] — lower, 10.1
- CAAAAAATTCAACACACACACACACCGATAAATAAA [CACACA_site8330] — lower, 10.2
- TACAAAAATATATAAACACACAAATATAATATATAT [CACACA_site2942] — lower, 9.74
- AAAATAAAATAAAACACAAAAAAATAAAACAAAATA [CACACA_negctrl_site16] — lower, 9.8
- TTCAAAATAAAAAATTCACACACATATATATATATA [CACACA_site8653] — lower, 9.33
- CACAAAAATAAATATAAACACACAATAAATAAATAA [CACACA_site8197] — lower, 9.75
- ACAAATAAATAAAAAACACACACAAATAAATAAATA [CACACA_site8708] — lower, 10.1
- AATAAAAACAAACAAAAAAACAAATAAATAAATAAA [CACACA_negctrl_site483] — lower, 9.65
- AAATAATTCAAAAAAACACACAAATTACAAAATAAA [CACACA_site269] — lower, 9.72
- ACAAAATAAAAACACACACACAAACACAAAAAAATA [CACACA_site3390] — lower, 10.3
- AATATATATAAATAAACACACACAAATATAATAAAA [CACACA_site9176] — lower, 10.2
- AAAAAAAAAAAAAACACACACACAAAATAAACAAAC [CACACA_site2720] — lower, 10.3
- TATATATTATAAAAGAGTACAGAAAGAAAAAAAAAT [XGTACX_site8305] — lower, 9.54
- TCTTTTAAATAACAACATAAATAAATAAATAAATAA [GTGCAC_negctrl_site319] — lower, 9.01
- GTGTATTTTGTGCGCACACACATGCAAAAAGAAATA [CACACA_site6660] — lower, 9.55
- AGAAATTATAAATACCTACACACTTATCAAAATAAA [CACACA_site2264] — lower, 9.55
- TTACACATATATATAAATATATATAAATATATATAT [CACACA_negctrl_site150] — lower, 9.08
- AATATTATTTAGGAGCGTACGTTTTATTTACATATT [XGTACX_site5188] — lower, 9.4
- TATATTAAACCATGTAGTACCTTGAATAAATATTAT [XGTACX_site8254] — lower, 9.23
- TTTATTTAATTCATTGCATGTAATTTTTGTGTCCAC [TGCATGCA_site677] — lower, 9.21
- ATTACATAACAATATACACACTATTGATTAAAGAGA [CACACA_site5602] — lower, 9.56
- GGAATATAAATACATACACACATATATATATATATA [CACACA_site4998] — lower, 9.44
- TTTTTTATTTTGTGCACACACATAAAAATATATATA [CACACA_site761] — lower, 9.5
- TTAATAAGAGAGCAATAGGTGGACTGTTTCTTTTAT [CACACA_negctrl_site1239] — lower, 9.22
- TACCAAAATAGACACACACACAAAATATGTAAATAT [CACACA_site6963] — lower, 10.2
- TAAATTAAAAAACACACACACAAAAAAAAAAAAAAA [CACACA_site2263] — lower, 10
- AAATAAATAATATGTAAACACACAAAAAATAAAAAT [CACACA_site8307] — lower, 9.72
- AATTAACAAAAACACACACACACACCCACAAAAAAA [CACACA_site517] — lower, 10.1
- AATTAACAAAAACACACACACACACCGACAAAAAAA [CACACA_site4444] — lower, 10.3
- CACAAAAATAGACACACACACATATAAATAAATATA [CACACA_site6598] — lower, 10
- ATATATATATATATATATATATATATATATTATATA [XGTACX_negctrl_site48] — lower, 8.89
- ATGTGTATAATTAAATGTACATATATATATATATAT [XGTACX_site829] — lower, 9.52
- ATATGTAGAATAAAAAAAAAAAAAAAAAAAAAAAAT [CACACA_negctrl_site621] — lower, 9.39
- TATTAATTATATTTATGTACATAATCATATTATTAT [XGTACX_site7938] — lower, 9.37
- TTTAATCATATGTTATATAATAAGCCCCCCCCCCAA [CACACA_negctrl_site486] — the same, 10.4
- ATATATATATAATTATATAAAATATATCATATGTTA [XGTACX_negctrl_site47] — lower, 9.15
- TGTAGCCTGGAGAAGAGTACATAGTATCTGGTAGCT [XGTACX_site4943] — lower, 9.12
- ATATTCATGTTGATATGTACTTATTCTATATTGAAT [XGTACX_site8347] — lower, 9.28
- AAGTGCATATTATTCACACATAATAATTGTATACCT [CACACA_site5965] — lower, 9.34
- CTAAACAAAAAATAATGTACACATACATAAAAAATA [XGTACX_site1808] — lower, 9.35
- AAAAAAATTCTTGGCGCACACACTTTAAAAATTAAA [CACACA_site597] — lower, 9.24
- AAGTAAAAAAATAGCACACACACAAAAACACAGACA [CACACA_site4839] — lower, 10.2
- AAATATTAGTAACACAGACACACAAAAAAAAAAAAA [CACACA_site2175] — lower, 9.5
- AAAAAACAAAAACACACGCACACAAAAAAAAAAAAA [CACACA_site802] — lower, 9.82
- CAATATAAAAAACACACGCACACAAAAAAAAAAAAA [CACACA_site3521] — lower, 9.79
- GTAAAAAAATAGCACACACACAAAAACACGCACAAA [CACACA_site6723] — lower, 10.2
- AAGTAAAAAAATAGCACACACACAAAAACACCCACA [CACACA_site1291] — lower, 10
- AAAAAAAACATCCTCACACATATATATATATATATA [CACACA_site5166] — lower, 9.18
- TCACCATATAAACGTGCACACTACAAAAATATATAA [CACACA_site5413] — lower, 9.26
- TTGGTTATACAACACATGCACACGTAAATAAATATT [CACACA_site3841] — lower, 9.38
- AAAGACGTTTATAAATGTACATACACTTTAAAAGTT [XGTACX_site8753] — lower, 9.08
- AAAAAGTGATTAAAATGTACAAAATGCATAAAAGAA [XGTACX_site6625] — lower, 9.6
- TATAAATAGAGGAAGCGTACATATATATATATATAT [XGTACX_site4993] — lower, 9.34
- ATAAATAAATAAAAGCGTACATATATATAAAATATA [XGTACX_site8107] — lower, 9.39
- TCGGGAGGGGGGAAGCGTACATATATAAAATTATTA [XGTACX_site4683] — lower, 10.2
- TTCTTACATGAGTGTACACACTTTTTTTCAGAAAAT [CACACA_site4215] — lower, 9.19
- AAACCGTGGGAGCACACACACACACGCGCACATATA [CACACA_site6288] — lower, 10.1
- ATGGGACATATATATACACACATATATATATATATA [CACACA_site1202] — lower, 9.46
- ACTGTGGGAATAACCACACACACACCCACATATATA [CACACA_site3542] — lower, 10
- ACCGTGGGAAGACACACACACACACCCACATATATA [CACACA_site333] — lower, 10.2
- ACCGTGGGAGGACACACACACACACCCACATATATA [CACACA_site4339] — lower, 10.2
- AACGCACGAGGACACACACACATATTTATATTTATA [CACACA_site6608] — lower, 9.87
- CGTGGGAGCGGACACACACACACACCCATATATATA [CACACA_site4340] — lower, 10.1
- CGTGGGAGCAGACACACACACACACCCATATATATA [CACACA_site334] — lower, 10.1
- ACCGTGGGAGGACACACACACACACGCACATATATA [CACACA_site6289] — lower, 10.3
- AATTATCAGGAATGATGTACTGAAATAAAAAAAAAA [XGTACX_site3280] — lower, 9.11
- GTATATATATATATATGTACTAATTAGTAGTTTACG [XGTACX_site6274] — lower, 9.25
- TTTTTATGAATTCTTTTGTTAATAATAATATGTTGT [TGCATGCA_negctrl_site198] — lower, 9.19
- ATATATCTGTATGGCACACACGGATAAATATATATA [CACACA_site4668] — lower, 9.52
- ATATAGTAAATTGGTAGTACATAAAATGATTTTATG [XGTACX_site4143] — lower, 9.26
- AAAAAAAAATTGTGTACACATAATTATATCATATGT [CACACA_site4500] — lower, 9.3
- ACCTATTTCAAACACACACACACACTAGCAAACATA [CACACA_site4695] — lower, 10.3
- ACTATTTTCTTCAAAACATGCACCACATAAACATAA [TGCATGCA_site200] — lower, 9.18
- TGTTTCTTATTTTTTTCACACACTAAACATTTCAAA [CACACA_site2218] — lower, 9.62
- CTATTTCAGAAACACACACACACAAACAAACATATA [CACACA_site978] — lower, 9.93
- TTTCTTATTTTTTTCACACACTAAACATTTCAAATG [CACACA_site5259] — lower, 9.35
- ACCTATTTCAAACACACACACACACTAACAAACATA [CACACA_site8233] — lower, 10.3
- AAAAAATTAAAAATCACACATAAATATATATAAAAA [CACACA_site4192] — lower, 9.48
- CATATATTATTATATGCACACATGAAAATATACAAA [CACACA_site2795] — lower, 9.49
- AAGAAAAAAATTTATACAAGAATTTTTTATTATTAA [TGCATGCA_negctrl_site587] — lower, 8.9
- ATTTATGTTATATATACACACACAAAAGAAAAAAAA [CACACA_site8977] — lower, 9.82
- AAACATATAAACATATGTACATATAAACATATATAC [XGTACX_site5026] — lower, 9.42
- AAAAAAAAAGTATTATGTACATAAAAATAAAAAAAT [XGTACX_site4166] — lower, 9.42
